Bioassay records as filed in PubChem.
Shiga toxin inh: A qHTS for Small Molecule Inhibitors of Shiga Toxin; Vero cells, Shiga toxin protein synthesis inhibition reporter; inhibition, % at 38.7 µM; 290,000 compounds, 9.2% hits; AID 2315, 2010; in the data active means inhibition mostly above about 28%, no sharp cut-off; inactive means mostly below about 43%; further: 0% is about no effect
Cycloheximide cs: Cycloheximide Counterscreen for Small Molecule Inhibitors of Shiga Toxin; cell reporter, cycloheximide protein synthesis inhibition counterscreen; max response, %; 300,000 compounds, 12% hits; AID 2314, 2010; in the data active means max response mostly above about 13%, no sharp cut-off; inactive means mostly below about 14%; further: read at 38.3 µM for the half of the compounds with a filed dose; 0% is about no effect
FBPA Giardia inh: qHTS Assay for Inhibitors of Fructose-1,6-bisphosphate Aldolase from Giardia Lamblia. purified Giardia FBPA. Potency, µM (series often up to 59.6 µM), without a hit: at the highest dose activity, negative = inhibition, actives largely listed as inhibitors. 290,000 compounds, 0.71% hits. AID 2451, 2010; further: potency means the concentration at half of the fitted maximal effect; on the % scale 0 is the no-effect control and ±100 the full control effect; nearly all actives have a fitted effect of over 55% in size
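40 nM FBPA preincubated 10 min at RT with compound (up to 57.5 uM final), then substrate plus GAPDH/TPI/NAD/arsenate coupling and diaphorase/resazurin added. Fluorescence read after 20 min at RT, 525/598 nm.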
LmPK inh: qHTS Assay for Inhibitors of Leishmania Mexicana Pyruvate Kinase (LmPK); Potency, µM (highest dose often 57.5 µM), inactives show top-dose activity change, negative = inhibition, usual class: inhibitors; purified LmPK, Kinase-Glo ATP luminescence, 1 h; 290,000 compounds, 0.37% hits; further: potency means the concentration at half of the fitted maximal effect; on the % scale 0 is the no-effect control and ±100 the full control effect
Target sequence (Q27686 whole entry, looked up): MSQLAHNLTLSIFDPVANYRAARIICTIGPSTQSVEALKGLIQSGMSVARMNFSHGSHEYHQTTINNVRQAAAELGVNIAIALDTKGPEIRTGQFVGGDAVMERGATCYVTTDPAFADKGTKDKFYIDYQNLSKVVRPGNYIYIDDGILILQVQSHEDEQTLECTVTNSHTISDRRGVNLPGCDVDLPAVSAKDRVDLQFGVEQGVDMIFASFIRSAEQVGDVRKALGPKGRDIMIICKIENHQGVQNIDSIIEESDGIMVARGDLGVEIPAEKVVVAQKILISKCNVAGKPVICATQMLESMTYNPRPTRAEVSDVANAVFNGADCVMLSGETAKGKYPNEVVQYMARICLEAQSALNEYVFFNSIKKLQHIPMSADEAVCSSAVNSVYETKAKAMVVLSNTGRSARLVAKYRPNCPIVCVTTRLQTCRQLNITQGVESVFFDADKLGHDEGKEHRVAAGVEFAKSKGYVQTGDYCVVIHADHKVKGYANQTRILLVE
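Pyruvate kinase activity monitored as ATP production (luciferase luminescence). Conditions: 0.1 nM enzyme, 0.5 mM PEP, 0.1 mM ADP, 1 h, RT; normalized against uninhibited and no-enzyme wells.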
NS1 inh: qHTS Assay for Inhibitors of Influenza NS1 Protein Function | Potency, µM (highest dose often 46.1 µM), without a hit: top-dose activity, positive = more growth | 270,000 compounds, 0.4% hits; calls by dose curve; further: potency means the concentration at half of the fitted maximal effect; actives are rising curves; nearly all actives have a fitted effect of over 50% in size
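Compounds were scored for reversing the slow growth caused by influenza A NS1 in S. cerevisiae, measured by optical density at 600 nm. Assay medium contained 2% galactose at pH 6.0; NS1-free yeast of the same strain were the positive control.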
* = called active by the depositor; ? = inconclusive; . = no result shown; + = active, no number; [ ] = remark or other dose. The list is not random: actives were taken first. Their share in the collection is about 14%. Unless noted, the call rests on the fitted dose curve; in most records, active means well fitted curve in the direction sought with a large enough effect; inconclusive means small, poorly fitted or top-dose-only effect, or another doubt; inactive means no such curve, though single readings can be large; an effect the other way counts as inactive or inconclusive.

SMILES | Shiga toxin inh | Cycloheximide cs | FBPA Giardia inh | LmPK inh | NS1 inh
CC(Sc1nnnn1C)C(=O)Nc1ccc2c(c1)OCCO2 (stereo unspecified) | 115* | 29* | 1% | 0% | .
Cc1ccccc1N=Nc1ccc(O)c2ncccc12 | 2 | -3 | -9% | -1% | -16%
CN(C(=O)c1ccc2c(Cl)c3c(nc2c1)CCC3)c1ccccc1 | 94* | 45* | 6% | 2% | -37%
COc1ccc(CCNC(=O)C2c3ccccc3C(=O)N2CCC(C)C)cc1OC (stereo unspecified) | 4 | 6 | -12% | 0% | -1%
CCC(=O)c1ccc(OCC(O)CNCc2ccc(F)cc2)cc1 (stereo unspecified) | -8 | -2 | -4% | 2% | -1%
CCN(CC)S(=O)(=O)c1cc(OC)c(C)cc1C | -3 | -3 | 4% | 0% | -2%
CCOC(=O)c1ccc2c(c1)n(CC)c(C)[n+]2CC | 15 | -4 | 0% | 2% | 2%
CCOC(=O)C12CC1/C(=N/O)c1ccccc1O2 (stereo unspecified) | . | . | -6% | . | -14%
C/C(CC(=O)Nc1ccc(N(C)C)cc1)=N\NC(=O)c1cnccn1 | 63* | 23* | -29% | -3% | 27%
Cc1ccc(C)c(OCC(=O)O/N=C(\N)c2ccccn2)c1 | 88* | 28* | 2% | 4% | -15%
CCN(CC)S(=O)(=O)c1ccc2oc(C(=O)NCC3COc4ccccc4O3)c(C)c2c1 (stereo unspecified) | 5 | 5 | -1% | 5% | ?
COc1cccc(-n2cc(C(=O)NC(C)C)c3ccccc3c2=O)c1 | 40 | -7 | -1% | -1% | 4%
Cc1cc2c(Nc3ccc(O)cc3)ncnc2s1 | 43 | 18 | ? | 1% | 33%
O=C(Nc1ccc2c(c1)OCCO2)C1CCN(S(=O)(=O)c2cccs2)CC1 | 23 | 24* | -6% | 3% | -7%
CCC(NC(=O)c1cccc(Cn2cc([N+](=O)[O-])cn2)c1)c1ccc(C(C)C)cc1 (stereo unspecified) | 7 | 11* | 4% | 3% | 3%
S=c1[nH]cc(-c2ccccc2)n1-c1ccccc1Cl | 2 | -2 | -8% | ? | 2%
CCS(=O)(=O)n1nc(-c2ccc(Cl)cc2)nc1SC | 87* | 62* | -1% | 4% | 0%
Cc1c(/N=C(\[O-])Nc2ccc(Br)cc2)sn[n+]1C | 95* | 47* | 4% | -3% | -1%
O=C(COc1ccc(S(=O)(=O)NCc2ccccc2)cc1)NCc1cccnc1 | -13 | -4 | 9% | 0% | 5%
COCc1cc(C)nc(N/N=C/c2ccc(-c3ccc(Cl)cc3[N+](=O)[O-])o2)c1C#N | -11 | 0 | ? | 5% | .
COc1cccc(/C(N)=N/OC(=O)Cc2ccccc2[N+](=O)[O-])c1 | 113* | 27* | 3% | -1% | .
CC(/C=N/NC(=O)c1cccnc1)=C\c1ccco1 | 35 | 14* | ? | 2% | 3%
CCCCOC(=O)c1ccc(NC(C)=O)cc1 | 52* | 13 | 3% | 0% | -16%
COc1ccc(C(=O)CC(=O)c2c(O)cc(OC)cc2OC)cc1 | . | . | 0%[12.9 µM] | . | .
CC(C)(C)Nc1nc(OCC(F)(F)F)nc(OCC(F)(F)F)n1 | 31* | 13* | 2% | -6% | -1%
SMILES | Shiga toxin inh | Cycloheximide cs | FBPA Giardia inh | LmPK inh | NS1 inh
CCN1C(=O)S/C(=C\c2ccc(N3CCOCC3)cc2C)C1=O | 133* | 27* | 0% | 0% | -6%
Cc1ccc(S(=O)(=O)Nc2cccc3ccc(C)nc23)cc1 | -7 | 6 | ? | . | .
Cc1[nH]c2ccccc2c1Cc1n[nH]c(=S)n1C | -2 | -1 | -11% | -1% | 13%
COc1cc(/C=C2\CC/C(=C\c3cc(OC)c(O)c(OC)c3)C2=O)cc(OC)c1O | -11 | 1 | 1.6µM* | 0% | 14%
CN(C)Cc1ccccc1-c1cncnc1Nc1ccc(F)cc1 | . | . | 0% | . | .
O=C(CCCN1C(=O)S/C(=C\C=C\c2ccccc2)C1=O)Nc1ccc(O)cc1 | 148* | 44* | 15% | -1% | 11%
O=C(NC1=NCCS1)c1cc(Cl)ccc1Cl | -3 | 4 | -10% | -3% | -8%
O=C(N/N=C/c1cn(-c2ccccc2)nc1-c1ccc2c(c1)OCCO2)c1ccncc1 | 50* | 29* | 2% | 7% | .
O=C(NCc1ccccc1)c1ccc(Cl)nc1 | 70* | 40* | 3% | -4% | 0%
